The record followed here is publication PMC5540273 (PLoS ONE, 2017).

Some test systems named below: MTOR; MUSK; MYLK2; MYLK4; MYLK; MYO3A; MYO3B; NDR2; NEK10.
What all share (settings): concentration: 1 μM,replicates: in singlicate; n = 1
The next experiment concerns T1, NDR1.
T1 construct: gene STK38
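Also: KINOMEscan kinase panel screen.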

Turning to `CS(=O)c1ccc(-c2coc3ccc(-c4n[nH]c(=O)o4)cc23)cc1` (stereo not shown), the “%Inh” value in the experiment on MTOR turned out to be 17%; with MUSK, 0%; in the experiment on MYLK2, 20%; with MYLK4 it was 24%; in the experiment with MYLK, 41%; in the experiment on MYO3A, 0%. Further, the “%Inh” value with MYO3B is given as 0%; in the experiment with NDR1, 2%; with NDR2 it was 22%; with NEK10, 56%.

For `Cc1cccc(-c2nc(Nc3ccncc3)c3sccc3n2)n1` [GW869641], the “%Inh” value with MTOR worked out at 75%; in the experiment on MUSK, 0%; with MYLK2, 4%; in the experiment on MYLK4, 0%; in the experiment with MYLK it was 35%; in the experiment with MYO3A, 9%. The “%Inh” value was determined as 21% in the experiment on MYO3B, 35% in the experiment on NDR1, 0% with NDR2 and 24% in the experiment on NEK10.

As for `NC(=O)c1ccc(-c2cc3ncnc(SCC(=O)O)c3s2)cc1`, the “%Inh” value in the experiment on MTOR is reported as 39%; in the experiment on MUSK, 0%; in the experiment on MYLK2, 0%; in the experiment with MYLK4 it was 0%; in the experiment with MYLK, 0%; in the experiment with MYO3A, 0%. In addition, the “%Inh” value worked out at 3% with MYO3B, 31% in the experiment on NDR1, 0% in the experiment on NDR2 and 0% in the experiment with NEK10.

As for `O=C(NOCC1CC1)c1cc(Br)c(F)c(F)c1Nc1ccc(I)cc1Cl`, the “%Inh” value in the experiment with MTOR is 26%; with MUSK it was 9%; in the experiment on MYLK2, 0%; with MYLK4 it was 0%; with MYLK it was 0%; in the experiment with MYO3A, 0%. The “%Inh” value in the experiment with MYO3B is given as 20%; with NDR1, 33%; in the experiment with NDR2, 0%; with NEK10, 0%.

As to `O=C(Nc1cccc(C(F)(F)F)c1)c1cccc(Oc2ccc3nccn3n2)c1`, the “%Inh” value in the experiment with MTOR is listed as 0%; with MUSK, 12%; in the experiment on MYLK2 it was 0%; with MYLK4, 0%; in the experiment on MYLK it was 6%; in the experiment on MYO3A, 0%. In addition, the “%Inh” value is on record as 0% in the experiment with MYO3B, 80% in the experiment with NDR1, 0% in the experiment with NDR2 and 0% in the experiment with NEK10.

Regarding `CC(=O)c1c(-c2ccncc2)[nH]c(-c2ccncc2)c1C` [GW493036], the “%Inh” value in the experiment on MTOR was 0%; in the experiment on MUSK it was 8%; in the experiment on MYLK2, 4%; with MYLK4, 7%; in the experiment on MYLK it was 4%; in the experiment on MYO3A, 42%. For the same compound, the “%Inh” value in the experiment with MYO3B amounted to 0%; with NDR1, 19%; with NDR2 it was 0%; in the experiment on NEK10 it was 0%.

In the case of `O=C(NCC1CC1)c1ccc(-c2cc(C(=O)NC3CC3)ccc2F)cc1` [GW810445], the “%Inh” value in the experiment with MTOR came to 21%; in the experiment on MUSK it was 0%; with MYLK2, 0%; in the experiment with MYLK4, 0%; in the experiment with MYLK it was 0%; with MYO3A, 0%. Besides, the “%Inh” value turned out to be 8% in the experiment on MYO3B, 0% in the experiment with NDR1, 7% in the experiment with NDR2 and 0% in the experiment on NEK10.

As to `Cc1ccc2c(-c3ccnc(Nc4ccc(C(F)(F)F)cc4)n3)cnn2n1` [GW819776], the “%Inh” value in the experiment on MTOR was 0%; in the experiment on MUSK it was 7%; in the experiment with MYLK2, 9%; with MYLK4 it was 23%; in the experiment with MYLK it was 19%; in the experiment with MYO3A, 0%. For the same compound, the “%Inh” value turned out to be 0% with MYO3B, 37% in the experiment on NDR1, 10% in the experiment on NDR2 and 31% in the experiment with NEK10.

As to `CCN1CCN(CCCC(=O)Nc2n[nH]c3nc(-c4ccc(O)cc4)c(Br)cc23)CC1` [SB-731579], the “%Inh” value is given as 0% in the experiment with MTOR; 0% in the experiment on MUSK; 98.5% in the experiment with MYLK2; 1% in the experiment with MYLK4; 0% with MYLK; 62% in the experiment with MYO3A. Moreover, the “%Inh” value with MYO3B is on record as 17%; with NDR1, 0%; in the experiment with NDR2 it was 0%; with NEK10, 0%.

Consider `Cc1ccc(CC(=O)N2CCc3cc(-c4cn(C)c5ncnc(N)c45)ccc32)cc1` [GSK2634758], for which the “%Inh” value is 32% in the experiment with MTOR; 0% in the experiment with MUSK; 87% in the experiment with MYLK2; 0% in the experiment with MYLK4; 0% in the experiment with MYLK; 0% with MYO3A. The “%Inh” value in the experiment on MYO3B was 9%; with NDR1, 18%; with NDR2, 8%; with NEK10 it was 0%.

In the case of `CSc1nccc(-c2c(-c3ccc(F)cc3)ncn2CCCN2CCOCC2)n1.Cl` [SB-217146], the “%Inh” value is reported as 35% in the experiment with MTOR; 0% with MUSK; 0% in the experiment with MYLK2; 0% with MYLK4; 5% with MYLK; 21% with MYO3A. Besides, the “%Inh” value with MYO3B stood at 8%; with NDR1, 42%; in the experiment on NDR2, 26%; in the experiment with NEK10, 14%.

As for `O=C(Nc1ccc(Oc2ccc3nc(NC(=O)C4CC4)cn3n2)c(F)c1)c1cccn(-c2ccccc2)c1=O`, the “%Inh” value in the experiment with MTOR was 21%; in the experiment on MUSK it was 99.5%; in the experiment with MYLK2, 0%; in the experiment on MYLK4, 0%; in the experiment on MYLK, 0%; in the experiment with MYO3A, 0%. The “%Inh” value with MYO3B turned out to be 0%; in the experiment on NDR1 it was 3%; in the experiment on NDR2, 0%; with NEK10, 0%.

Regarding `N#Cc1cccc(C(=O)NC2CCN(c3ccnc(Nc4ccc(F)cc4)n3)C2)c1` (stereo not shown) [GSK1379708], the “%Inh” value was 4% in the experiment with MTOR; 0% in the experiment on MUSK; 0% with MYLK2; 0% with MYLK4; 0% in the experiment with MYLK; 4% in the experiment with MYO3A. Besides, the “%Inh” value with MYO3B is 0%; in the experiment on NDR1, 0%; in the experiment on NDR2, 41%; with NEK10 it was 1%.

In the case of `C[C@@H]1CNc2c(sc3ccc4nc(-c5ccncc5)ccc4c23)C(=O)N1`, the “%Inh” value is listed as 50% in the experiment on MTOR; 0% in the experiment with MUSK; 2% in the experiment on MYLK2; 11% in the experiment with MYLK4; 62% in the experiment with MYLK; 0% in the experiment on MYO3A. Besides, the “%Inh” value in the experiment with MYO3B was 27%; with NDR1 it was 18%; in the experiment with NDR2 it was 0%; in the experiment on NEK10, 7%.

For `CCNCC(Cc1ccccc1)NC(=O)c1cc(Br)c(-c2ccnc3[nH]ccc23)s1.Cl.Cl` (stereo not shown) [GSK1383280], the “%Inh” value is 8% with MTOR; 2% with MUSK; 22% in the experiment with MYLK2; 86% in the experiment on MYLK4; 73% in the experiment on MYLK; 15% with MYO3A. In addition, the “%Inh” value with MYO3B amounted to 0%; in the experiment on NDR1 it was 99.8%; in the experiment on NDR2, 52%; in the experiment with NEK10, 0%.

For `C[C@@H]1CCN(C(=O)N2CCCC2)C[C@@H]1N(C)c1ncnc2[nH]ccc12`, the “%Inh” value with MTOR was 8%; with MUSK, 0%; in the experiment on MYLK2, 5%; with MYLK4, 3%; with MYLK it was 2%; with MYO3A, 1%. Moreover, the “%Inh” value with MYO3B stood at 0%; in the experiment with NDR1, 4%; in the experiment with NDR2, 0%; in the experiment on NEK10 it was 30%.
